Compounds with a hit are over-represented: about 2.1% of the library has one in this group of screens.
LDHA block: inhibitors of human lactate dehydrogenase A | 480,000 tested, 0.15% active | P00338 | activity change, % (values are at about 110 or 230 µM) | purified LDHA, NADH/diaphorase-resazurin fluorescence; active compounds read low; in the data active = activity change below about -30%; inconclusive = mostly about -25% to -30%;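 also: plate controls were DMSO wells for no effect and wells without enzyme for full effect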
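Remaining NADH was detected by diaphorase (0.133 mg/mL) converting 37 µM resazurin to fluorescent resorufin, read at 0 and 20 minutes. The preceding 5-minute room-temperature reaction used 2 nM LDHA, 0.2 mM sodium pyruvate and 0.06 mM NADH at pH 7.4.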
D2 PAM-1: positive allosteric modulators of human D2 dopamine receptor. P14416. HEK293 T-REx D2, calcium flux, EC20 dopamine potentiation. 340,000 tested, 0.34% active. potentiation, % at 10 µM;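 active = potentiation over 3 SD above the plate norm, cut at about 30% in these data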; also: 0% is about no effect
Target sequence (P14416 whole entry, looked up): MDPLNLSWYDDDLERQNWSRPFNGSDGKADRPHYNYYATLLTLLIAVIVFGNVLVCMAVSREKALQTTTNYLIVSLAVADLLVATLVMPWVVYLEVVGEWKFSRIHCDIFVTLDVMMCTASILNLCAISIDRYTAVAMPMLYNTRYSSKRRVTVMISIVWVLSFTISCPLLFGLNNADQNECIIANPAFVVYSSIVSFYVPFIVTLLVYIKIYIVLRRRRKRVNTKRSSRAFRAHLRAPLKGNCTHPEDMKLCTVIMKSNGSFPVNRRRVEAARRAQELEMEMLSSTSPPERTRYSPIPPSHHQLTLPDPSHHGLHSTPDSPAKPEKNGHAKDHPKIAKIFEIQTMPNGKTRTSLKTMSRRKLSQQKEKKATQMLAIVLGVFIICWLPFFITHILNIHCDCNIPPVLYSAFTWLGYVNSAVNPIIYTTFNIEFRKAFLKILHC
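Cells plated with tetracycline inducer and held overnight at 30 C; calcium dye loaded 30–90 min at room temperature; baseline taken, compound added and read 180 s; EC20 dopamine then added and read 180 s.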
D2 PAM-2: positive allosteric modulators of human D2 dopamine receptor; P14416; DiscoveRx D2 beta-arrestin cells, luminescence, 90 min; 100% = 57 uM dopamine signal; potentiation, % (no concentration beside the values); 360,000 tested, 0.23% active; in the data active = potentiation above about 50%; inconclusive = mostly about 30% to 49%
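PathHunter beta-arrestin assay in DiscoveRx D2 cells. Compounds were added with an EC20 of dopamine (50 nM final) for 90 min at 37 deg C. Luminescence was read 1 h after detection reagent, with 57 uM dopamine as the EC100 control.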
D2 antag: antagonizes the human D2 dopamine receptor. P14416. HEK293 TREx D2 cells, calcium flux, dopamine EC80. inhibition, % at 10 µM. 340,000 tested, 2% active. AID 485344; in the data active = inhibition above about 30%; inactive = below that, where a call was filed; also: 0% is about no effect
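HEK293 T-REx D2 cells, tet-induced, calcium dye no-wash. Cpd pintool add, 180 s kinetic, then EC80 DA, 180 s kinetic. Ca flux read.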
D2 ag-1: human D2 receptor agonism in beta-arrestin assay; P14416; 360,000 tested, 0.084% active; activation, % (concentration not given with the values); DiscoveRx PathHunter D2 beta-arrestin, luminescence, 90 min; 100% = 57 uM dopamine signal; in the data active = activation above about 40%; inconclusive = between about 15% and that limit
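DiscoveRx PathHunter D2 beta-arrestin cells (2,100/well) attached overnight, then compound-stimulated 90 min at 37 C in HBSS/10 mM HEPES/0.1% Tween-20 buffer; beta-galactosidase complementation read by luminescence after 1 h at ambient temperature. Dopamine 57 uM final (EC100) as control.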
D2 ag-2: agonists of human D2 dopamine receptor; P14416; activation, % at 2 µM; HEK293 T-REx D2 cells, calcium flux agonist mode; 340,000 tested, 0.53% active; AID 485358;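 active = activation over 3 SD above normal in the single-dose calcium agonist read, cut at about 30% in these data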; also: 0% is about no effect
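HEK293 Trex D2 cells, tetracycline-induced, o/n 30 C 5% CO2; no-wash Ca dye, RT 30–90 min; 10-cycle baseline, 23 nl cpd added, kinetic Ca read 180 s; agonist hits = positive Ca response.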
An asterisk follows results filed as active; ? = inconclusive; nt = no result shown.

SMILES | LDHA block | D2 PAM-1 | D2 PAM-2 | D2 antag | D2 ag-1 | D2 ag-2
CCCCNC1=CC(=O)C(NCCCC)=CC1=O | 47 | nt | 0 | nt | ? | nt
CCOc1ccc(NC(=O)Cn2c(Nc3ccc(F)c(C)c3)nc(C)cc2=O)cc1 | 2 | nt | nt | nt | nt | nt
COc1ccccc1N(CC(=O)NCc1ccco1)C(=O)CCC(=O)Nc1ccccn1 | -3 | 32* | 3 | -7 | -1 | -1
CC(C)C(c1nnnn1Cc1ccc(F)cc1)N1CCN(C2CCCC2)CC1 (stereo not drawn) | -5 | 8 | -3 | 56* | -4 | 0
COc1ccccc1NS(=O)(=O)c1ccc(C(=O)NCC2(N(C)C)CCCCC2)cc1 | -3 | nt | -10 | nt | -3 | nt
CCOC(=O)c1cc(-c2ccc(C)o2)n[nH]1 | 4 | -15 | -10 | 30* | 0 | -1
Cc1ccc(S(=O)(=O)N2CCN(C(=O)COC(=O)c3cc([N+](=O)[O-])ccc3NCCO)CC2)c(C)c1 | -5 | nt | -9 | nt | -1 | nt
Cc1ccc(C)c(OCc2cc(C(=O)N(C)Cc3nccn3C)no2)c1 | -2 | -3 | -8 | 3 | -2 | 35*
O=C(NC1CCCCCC1)C(=O)NC1CCCC1 | -16 | -1 | 0 | -8 | -1 | 0
O=C(CCl)NC(NC(=O)CCl)c1ccccc1 | -3 | nt | nt | nt | nt | nt
COc1ccc(N2CCN(C3CCCN(Cc4ccc(F)cc4)C3)CC2)cc1 (stereo not drawn) | 1 | -5 | -24 | -16 | 1 | 0
CN(C)c1ccc2cc(S(=O)(=O)O)cc(O)c2c1 | 46 | nt | 9 | nt | 11 | nt
CN(C)c1ccc(N=Cc2nc(-c3ccccc3)oc2OC(=O)c2cccc(Cl)c2)cc1 | -3 | -9 | -11 | 7 | 0 | 2
Cc1nn(C)c(C)c1/C=N/NC(=O)CCn1cc([N+](=O)[O-])cn1 | 1 | 6 | -8 | 32* | -2 | 0
CC(=O)N1CCN(C(=S)c2ccc([N+](=O)[O-])cc2)CC1 | -5 | -16 | 1 | 48* | -5 | 0
COc1ccccc1N1CCN(Cc2c[nH]c3ccccc23)CC1 | -8 | -17 | -20 | 48* | -1 | 0
Nc1c2c(nc3c1CCC3)CCCC2 | nt | -7 | nt | 31* | nt | 1
Cc1cc(Cl)nc(Cl)c1CCCl | -4 | nt | nt | nt | nt | nt
Cc1ccc(NC(=O)c2nnn(-c3ccc4c(c3)OCCO4)c2N)cc1 | -5 | -14 | 3 | 60* | 1 | 1
COc1cccc(S(=O)(=O)c2cc3ccc(OC)cc3oc2=O)c1 | 0 | nt | nt | nt | nt | nt
Clc1ccccc1N1CCN(Cc2ccc(Br)o2)CC1 | -21 | nt | -14 | nt | 1 | nt
CCN1CCC[C@H]1CNC(=O)c1cc(S(N)(=O)=O)ccc1OC | nt | -23 | nt | 87* | nt | 1
Cc1ccc(/C(O)=C2\C(=O)C(=O)NC2c2ccc(C)cc2)cc1 (stereo not drawn) | 3 | nt | nt | nt | nt | nt
Cc1nnc(SCC(=O)NCc2ccco2)n1Cc1ccccc1 | -5 | nt | -15 | nt | -1 | nt
Cc1cccc(CN2CCN(C(c3ccccc3)c3ccc(Cl)cc3)CC2)c1 (stereo not drawn) | -4 | -22 | -24 | 31* | -6 | -2
SMILES | LDHA block | D2 PAM-1 | D2 PAM-2 | D2 antag | D2 ag-1 | D2 ag-2
COc1cc(C#N)ccc1OC(=O)CCNC(=O)c1ccc(C(C)(C)C)cc1 | 14 | nt | nt | nt | nt | nt
Cc1cc(C(=O)OCC(=O)Nc2cccc(F)c2)c2ccccc2n1 | 1 | nt | nt | nt | nt | nt
Nc1nonc1/C(=N/O)N1CCN(CCO)CC1 | -1 | -18 | -13 | 51* | 1 | 1
Cc1cccc(-c2ocnc2C(=O)NCC(C)c2ccccc2)c1 (stereo not drawn) | -2 | nt | nt | nt | nt | nt
C=Cc1ccc(N=Cc2c(O)ccc3ccccc23)cc1 | 8 | 16 | 3 | 44* | -1 | 2
CCOc1ccc(N2C(=O)CSC23CCCCC3)cc1 | -9 | 22 | 14 | -4 | -2 | 0
CCOC(=O)N1CCN(C(=O)COc2ccc(S(=O)(=O)Nc3ccc(OCC)cc3)cc2)CC1 | -5 | 11 | 13 | 4 | 1 | 0
O=C(CCCCCCCC(=O)Nc1ccc(C(=O)c2ccccc2)cc1)Nc1ccc(C(=O)c2ccccc2)cc1 | -3 | nt | nt | nt | nt | nt
CC(=O)Nc1ccc(C2=NNC(=Nc3cccc(S(=O)(=O)N(C)C)c3)SC2)cc1 | 3 | 6 | 0 | 6 | 7 | -1
Cc1occc1C(=O)Nc1ccc(SC2CCCC2)cc1 | -20 | nt | nt | nt | nt | nt
COc1ccc(NC(=O)CN(C)C(=O)c2cc(S(=O)(=O)N(C)C)ccc2N2CCCC2)cc1 | -2 | 8 | 3 | 38* | 0 | 1
O=C(OCC(=O)N1CCOCC1)c1ccc2ccccc2n1 | 4 | nt | nt | nt | nt | nt
Cc1ccc(C(CNC(=O)c2ccc(NC(=O)OC(C)(C)C)cc2)N2CCOCC2)o1 (stereo not drawn) | -34* | nt | nt | nt | nt | nt
C=C(C)Cn1c(SCC(=O)O)nnc1-c1ccc(C(C)(C)C)cc1 | -4 | -4 | 8 | 30* | -2 | 0
COc1ccccc1N1C(=O)CSC1=S | -5 | 32* | -3 | -2 | -3 | 0
CN(Cc1cccc(C(F)(F)F)c1)C(=O)C1CCC(=O)N(CC2CCCCC2)C1 (stereo not drawn) | 0 | -1 | -10 | 31* | -2 | -1
Cc1cc2nnc(SCC(=O)N3C(C)CCCC3C)n2c(N)n1 (stereo not drawn) | -3 | 37* | -1 | 30* | -2 | 1
Oc1ccc(NC(=S)Nc2ccc(O)cc2)cc1 | -3 | 31* | -2 | 17 | 12 | -1
O=C(COC(=O)/C=C/c1ccccc1)Nc1ccccc1Br | -5 | -7 | -4 | 40* | -3 | -1
Cc1cc(C)c2cc(C(=O)Nc3ccc(C)c(F)c3)[nH]c2c1 | -7 | -27 | -35 | 39* | 3 | 0
N#C/C(=C/c1ccoc1)c1nc(-c2ccc(C3CCCCC3)cc2)cs1 | 4 | nt | nt | nt | nt | nt
O=[N+]([O-])c1cccc(C2Nc3cccc4cccc(c34)N2)c1 | 30 | -3 | 105* | -6 | ? | 0
Cc1ccc(C(C)C)c(OCCNCc2ccccc2)c1 | 2 | -19 | -5 | 67* | 11 | -2
O/N=C1\CCCc2ccccc21 | -3 | 4 | -3 | -12 | 2 | 0
Cc1ccc(-n2nc(C)c(C(=O)NCCCN3CCN(c4ccccc4F)CC3)c2-n2cccc2)cc1 | 2 | 0 | nt | nt | nt | 0
CCN1C(=O)CCc2cc(NS(=O)(=O)Cc3ccccc3)ccc21 | -2 | nt | nt | nt | nt | nt
O=C(NCCNc1ncccc1C(F)(F)F)Nc1ccc(F)cc1F | 10 | nt | nt | nt | nt | nt
Cc1ccc(-c2cc(C(=O)O)c3ccccc3n2)cc1 | 3 | nt | nt | nt | nt | nt

Assay outcomes from PubChem BioAssay.
